Experiment [1] concerns the target Acetylcholinesterase (Homo sapiens) (UniProt P22303). Kind of experiment: Acetylcholinesterase (AChE) small molecule antagonists: colormetric cell-based qHTS assay (AID 1347395). Note: nearly all actives have a fitted effect of over 30% in size. The method in brief:
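Colorimetric read-out: DTNB detects thiocholine released when cellular AChE in SH-SY5Y cells hydrolyses acetylthiocholine. Cells attached overnight, received compound for 30 min at 37 C, then substrate mix for 90 min at 37 C.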
A general note: Quantitative high-throughput screening tests each substance at several concentrations.

For experiment [2] the target is unchanged. In words: Acetylcholinesterase (AChE) small molecule antagonists: enzyme-based qHTS assay (AID 1347397). Note: nearly all actives have a fitted effect of over 55% in size. The settings on record: Potency: AChE enzyme activity inhibition; outcome: AChE enzyme activity inhibition. The method in brief: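 Absorbance-based detection of thiocholine with DTNB served as the read-out. Recombinant human AChE was exposed to compound for 30 min at RT before a 10 min RT incubation with acetylthiocholine.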

Experiment [3] has the same target. Kind of experiment: Acetylcholinesterase (AChE) small molecule antagonists: fluorescence cell-based qHTS assay (AID 1347398). Note: nearly all actives have a fitted effect of over 50% in size. The conditions noted are these: Potency: AChE activity; outcome: AChE activity. The procedure, abridged: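 Fluorimetric cell-based assay: intact SH-SY5Y cells, 30 min compound preincubation at 37 C, acetylthiocholine substrate with thiol probe Thiolite Green, 40 min RT development, fluorescence 490/520 nm.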

Experiment [4] shares this target. In words: Acetylcholinesterase (AChE) small molecule antagonists: enzyme-based qHTS assay with human liver microsomes (AID 1347399). Note: nearly all actives have a fitted effect of over 60% in size. The settings on record: Potency: qHTS inhibition; outcome: qHTS inhibition. The procedure, abridged: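 Recombinant human AChE (50 mU/mL in the enzyme mix) and human liver microsomes (0.25 mg/mL final) were preincubated with compound and NADPH (0.25 mg/mL final) for 30 min at 37 C. Acetylthiocholine/DTNB was then added; thiocholine was read colorimetrically after 10 min at room temperature.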

Each structure is given as a SMILES string. “And” between values parts separate entries of the source, which are not always exact repeats. Equal values may be shown once. Inconclusive results are not listed. A structure can be active in one record and inactive in another. The source made the active and inactive calls. Calls come from the whole dose curve.
% is set by controls: 0 for no effect and ±100 for the full control effect; potency is the fitted concentration of half-maximal effect.

Chain of Acetylcholinesterase (Homo sapiens) (P22303 whole entry, looked up): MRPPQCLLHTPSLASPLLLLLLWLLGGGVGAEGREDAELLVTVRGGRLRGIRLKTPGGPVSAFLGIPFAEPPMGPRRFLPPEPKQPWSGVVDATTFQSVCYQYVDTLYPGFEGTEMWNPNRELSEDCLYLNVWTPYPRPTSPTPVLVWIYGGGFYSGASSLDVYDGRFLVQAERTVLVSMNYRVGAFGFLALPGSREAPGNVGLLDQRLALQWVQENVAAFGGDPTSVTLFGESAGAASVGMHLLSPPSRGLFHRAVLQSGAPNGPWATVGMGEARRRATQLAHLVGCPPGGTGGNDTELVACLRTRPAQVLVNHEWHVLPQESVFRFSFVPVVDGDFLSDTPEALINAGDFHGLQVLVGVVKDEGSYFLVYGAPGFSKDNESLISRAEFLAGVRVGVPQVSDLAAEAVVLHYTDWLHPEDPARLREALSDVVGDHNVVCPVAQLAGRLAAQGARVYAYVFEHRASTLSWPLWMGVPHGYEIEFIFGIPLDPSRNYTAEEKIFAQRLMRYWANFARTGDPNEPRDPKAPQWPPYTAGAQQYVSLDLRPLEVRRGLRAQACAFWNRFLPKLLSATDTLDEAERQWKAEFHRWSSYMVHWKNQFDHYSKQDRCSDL

Regarding `O=S(=O)(Oc1ccc(Cl)cc1)c1ccccc1`, the Potency entry in experiment [1], in experiment [2], in experiment [3] and in experiment [4] was “inactive” throughout.
For the molecule `CCOc1cc(OCC)c(C(=O)CCC(=O)O)cc1OCC`, the Potency result in experiment [1], in experiment [2], in experiment [3] and in experiment [4] was “inactive” in each case.
Regarding `CCC[Si](OC)(OC)OC`, the Potency entry in experiment [1], in experiment [2], in experiment [3] and in experiment [4] was “inactive” throughout.
Consider `COc1ccc([C@@H]2Sc3ccccc3N(CCN(C)C)C(=O)[C@@H]2OC(C)=O)cc1`, for which the Potency entry in experiment [1], in experiment [2], in experiment [3] and in experiment [4] was “inactive” in each case.
For the molecule `O=C1NCC2(CCN(CCc3ccccc3)CC2)O1`, the Potency entry in experiment [1], in experiment [2], in experiment [3] and in experiment [4] was “inactive” throughout.
For `O=C(c1ccccc1)C(O)c1ccccc1` (stereo not given), the Potency entry in experiment [1], in experiment [2], in experiment [3] and in experiment [4] was “inactive” in each case.
As for `O=C1NCCN1`, the Potency result in experiment [1], in experiment [2], in experiment [3] and in experiment [4] was “inactive” throughout.
With `NC=O`, the Potency result in experiment [1], in experiment [2], in experiment [3] and in experiment [4] was “inactive” each time.
As for `CCCCC(CC)COC(=O)c1ccccc1C(=O)O` (stereo not given), the Potency result in experiment [1], in experiment [2], in experiment [3] and in experiment [4] was “inactive” each time.
Regarding `C=C[C@H]1CN2CC[C@H]1C[C@H]2[C@H](O)c1ccnc2ccc(OC)cc12`, the Potency result in experiment [1], in experiment [2], in experiment [3] and in experiment [4] was “inactive” in each case.
Take `CC/C=C\CCOC(=O)CCCCC`: the Potency result in experiment [1], in experiment [2], in experiment [3] and in experiment [4] was “inactive” each time.
Regarding `CC(=O)OCc1ccccc1`, the Potency result in experiment [1], in experiment [2], in experiment [3] and in experiment [4] was “inactive” throughout.
`CC1=NC(C)OC1C` (stereo not given): the Potency entry in experiment [1], in experiment [2], in experiment [3] and in experiment [4] was “inactive” each time.
For the molecule `CCCCC(CC)C(=O)OCCOCCOCCOCCOC(=O)C(CC)CCCC` (stereo not given), the Potency entry in experiment [1], in experiment [2], in experiment [3] and in experiment [4] was “inactive” each time.
Consider `CCCCCCOCCO`, for which the Potency result in experiment [1], in experiment [2], in experiment [3] and in experiment [4] was “inactive” in each case.
In the case of `OCCOc1cccc(OCCO)c1`, the Potency result in experiment [1], in experiment [2], in experiment [3] and in experiment [4] was “inactive” each time.
Regarding `CSc1cnc(C)cn1`, the Potency result in experiment [1], in experiment [2], in experiment [3] and in experiment [4] was “inactive” each time.
`CC(=O)OC[C@H]1O[C@@H](n2ncc(=O)[nH]c2=O)[C@H](OC(C)=O)[C@@H]1OC(C)=O`: the Potency entry in experiment [1], in experiment [2], in experiment [3] and in experiment [4] was “inactive” each time.
In the case of `c1cc(N(CC2CO2)CC2CO2)ccc1OCC1CO1` (stereo not given), the Potency entry in experiment [1], in experiment [2], in experiment [3] and in experiment [4] was “inactive” throughout.
As for `CC(C)(C#N)Nc1nc(Cl)nc(NC2CC2)n1`, the Potency result in experiment [1], in experiment [2], in experiment [3] and in experiment [4] was “inactive” each time.
For `CC(C)CCOCCC(C)C`, the Potency result in experiment [1], in experiment [2], in experiment [3] and in experiment [4] was “inactive” throughout.
As for `OCCNCCO`, the Potency result in experiment [1], in experiment [2], in experiment [3] and in experiment [4] was “inactive” throughout.
In the case of `OC[C@H]1O[C@@H](OCCc2ccc(O)cc2)[C@H](O)[C@@H](O)[C@@H]1O`, the Potency result in experiment [1], in experiment [2], in experiment [3] and in experiment [4] was “inactive” each time.
On to `Cc1cc2nc3ccc(=[N+](C)C)cc-3sc2cc1N`, for which the Potency is 1.38 µM (active) in experiment [1], 4.9 µM (active) in experiment [2], 2.19 µM (active) in experiment [3] and 24.5 µM (active) in experiment [4].
The corresponding values for `CCO[Si](CCCN=C=O)(OCC)OCC` are “inactive”, “inactive”, “inactive” and “inactive”.
The matching figures for `C/C(=C1\CCOC(=O)S1)N(C=O)Cc1cnc(C)nc1N`: “inactive”, “inactive”, “inactive” and “inactive”.
The corresponding values for `Cc1ccc(C)c(O)c1` are “inactive”, “inactive”, “inactive” and “inactive”.
Turning to `CCOC(=O)C(C)C(C)=O` (stereo not given), the Potency entry in experiment [1], in experiment [2], in experiment [3] and in experiment [4] was “inactive” in each case.
As for `Cc1cc(C)c(C)c(O)c1`, the Potency result in experiment [1], in experiment [2], in experiment [3] and in experiment [4] was “inactive” throughout.
For `C[C@]12CCC(=O)C=C1[C@@H]1C[C@@H]1[C@H]1[C@@H]3[C@@H]4C[C@@H]4[C@@]4(CCC(=O)O4)[C@@]3(C)CC[C@@H]12`, the Potency entry in experiment [1], in experiment [2], in experiment [3] and in experiment [4] was “inactive” each time.
For `C=C1C(CCl)(CCl)C2(Cl)C(Cl)C(Cl)C1(Cl)C2(Cl)Cl` (stereo not given), the Potency result in experiment [1], in experiment [2], in experiment [3] and in experiment [4] was “inactive” throughout.
Regarding `O=c1c2ccccc2oc2ccccc12`, the Potency entry in experiment [1], in experiment [2], in experiment [3] and in experiment [4] was “inactive” each time.
Take `NS(=O)(=O)c1ccc(Cl)c(S(N)(=O)=O)c1`: the Potency entry in experiment [1], in experiment [2], in experiment [3] and in experiment [4] was “inactive” throughout.
As to `Cc1ccccc1C(OCCN(C)C)c1ccccc1` (stereo not given), the Potency entry in experiment [1], in experiment [2], in experiment [3] and in experiment [4] was “inactive” each time.
For the molecule `CCC(=O)Nc1ccc(O)cc1`, the Potency entry in experiment [1], in experiment [2], in experiment [3] and in experiment [4] was “inactive” in each case.
Turning to `CCCCCCCCCCCCCC[N+](C)(C)C`, the Potency entry in experiment [1] and in experiment [4] was “inactive” each time. For the same molecule, the Potency is 30.6 µM (active) and 70.9 µM (active) and inactive in experiment [2]; 61.1 µM (active) and 39.9 µM (active) in experiment [3].
With `COc1cc2c(cc1N)oc1ccccc12`, the Potency result in experiment [1], in experiment [2], in experiment [3] and in experiment [4] was “inactive” in each case.
For the molecule `CN1Cc2cc(C(=O)N3CCC(C4CCNCC4)CC3)ccc2NC(CC(=O)O)C1=O` (stereo not given), the Potency result in experiment [1], in experiment [2], in experiment [3] and in experiment [4] was “inactive” each time.
Turning to `CCOc1ccccc1OCC1CNCCO1` (stereo not given), the molecule was called inactive in experiment [1], in experiment [2], in experiment [3] and in experiment [4].
With `O=C(N/N=C/c1ccc([N+](=O)[O-])o1)c1ccc(O)cc1`, the Potency entry in experiment [1], in experiment [2], in experiment [3] and in experiment [4] was “inactive” in each case.
Take `CC(C)C(=O)OC(=O)C(C)C`: the Potency result in experiment [1], in experiment [2], in experiment [3] and in experiment [4] was “inactive” throughout.
For the molecule `Cc1cc2cc3c(C)cc(=O)oc3c(C)c2o1`, the Potency result in experiment [1], in experiment [2], in experiment [3] and in experiment [4] was “inactive” each time.
In the case of `CC(N)CN` (stereo not given), the Potency result in experiment [1], in experiment [2], in experiment [3] and in experiment [4] was “inactive” throughout.
For `O=C(/C=C/c1ccccc1)OCc1ccccc1`, the Potency entry in experiment [1], in experiment [2], in experiment [3] and in experiment [4] was “inactive” in each case.
Turning to `CC(C)(C)CC(C)(C)c1ccccc1O`, the Potency entry in experiment [1], in experiment [2], in experiment [3] and in experiment [4] was “inactive” in each case.
Consider `CC[C@]1(O)C[C@H]2CN(CCc3c([nH]c4ccccc34)[C@@](C(=O)OC)(c3cc4c(cc3OC)N(C=O)[C@H]3[C@@](O)(C(=O)OC)[C@H](OC(C)=O)[C@]5(CC)C=CCN6CC[C@]43[C@@H]65)C2)C1`, for which the Potency result in experiment [1], in experiment [2], in experiment [3] and in experiment [4] was “inactive” throughout.
Consider `O=C1NCN(c2ccccc2)C12CCN(CCCC(c1ccc(F)cc1)c1ccc(F)cc1)CC2`, for which the Potency result in experiment [1], in experiment [2], in experiment [3] and in experiment [4] was “inactive” each time.
In the case of `O=C(O)c1ccccc1Nc1cccc(C(F)(F)F)c1`, the Potency result in experiment [1], in experiment [2], in experiment [3] and in experiment [4] was “inactive” throughout.
Consider `COCCOCCOCCOCCO`, for which the Potency entry in experiment [1], in experiment [2], in experiment [3] and in experiment [4] was “inactive” in each case.
As for `CC1(C)O[C@@H]2C[C@H]3[C@@H]4C[C@H](F)C5=CC(=O)C=C[C@]5(C)[C@@]4(F)[C@@H](O)C[C@]3(C)[C@]2(C(=O)CO)O1`, the Potency entry in experiment [1], in experiment [2], in experiment [3] and in experiment [4] was “inactive” throughout.
In the case of `Cc1cccc(C)c1C`, the Potency result in experiment [1], in experiment [2], in experiment [3] and in experiment [4] was “inactive” in each case.
`NCCN`: the molecule was called inactive in experiment [1], in experiment [2], in experiment [3] and in experiment [4].
For `NCCN1CCNC1=O`, the Potency result in experiment [1], in experiment [2], in experiment [3] and in experiment [4] was “inactive” each time.
For `CC(C)C[C@H](NC(=O)[C@H](Cc1ccccc1)NC(=O)c1cnccn1)B(O)O`, the Potency result in experiment [1], in experiment [2], in experiment [3] and in experiment [4] was “inactive” each time.
Regarding `Nc1cc(S(=O)(=O)O)ccc1O`, the Potency entry in experiment [1], in experiment [2], in experiment [3] and in experiment [4] was “inactive” in each case.
Take `CC(C)=CCC1C(=O)N(c2ccccc2)N(c2ccccc2)C1=O`: the Potency result in experiment [1], in experiment [2], in experiment [3] and in experiment [4] was “inactive” each time.
With `COC=O`, the activity, negative = inhibition in experiment [1] is 2.05% [at 10.5 µM] (inactive). For the same molecule, the activity change, negative = inhibition in experiment [2] was 0.267% [at 10.5 µM] (inactive); in experiment [3], -1.7% [at 10.5 µM] (inactive); in experiment [4], 0.679% [at 10.5 µM] (inactive).
Consider `CCCCCC(=O)O[C@]1(C(C)=O)CC[C@H]2[C@@H]3CCC4=CC(=O)CC[C@]4(C)[C@H]3CC[C@@]21C`, for which the Potency result in experiment [1], in experiment [2], in experiment [3] and in experiment [4] was “inactive” in each case.
With `CC(C)c1cccc(O)c1`, the Potency entry in experiment [1], in experiment [2], in experiment [3] and in experiment [4] was “inactive” in each case.
As to `O=c1[nH]c2ccc(Cl)cc2o1`, the Potency entry in experiment [1], in experiment [2], in experiment [3] and in experiment [4] was “inactive” throughout.

Values taken from PubChem BioAssay (Tox21).
